PNC assembly inh: perinucleolar compartment assembly inhibition; 140,000 compounds, 3.1% hits; activity change (PNC), negative = inhibition, % at 10 µM; PC3M PTB-GFP, PNC prevalence imaging, 16 h; active compounds read low;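 active means readout at or below -70, meaning at least 70% loss of cells showing the perinucleolar compartment, a nuclear body marking cancer cells; inconclusive means readout between -30 and a set limit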;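 further: plate controls were DMSO wells for no effect and camptothecin positive control wells for full effect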
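Compounds are pinned in duplicate onto adhered PC3M cells stably expressing GFP-tagged PTB and incubated 16 h at 37 C. Cells are then fixed, nuclei stained with Hoechst, and PNC-positive cells counted.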
12-hLO inh: blocks human 12-lipoxygenase activity; P18054; purified 12-hLO, xylenol orange hydroperoxide absorbance; Potency, µM (series often up to 57.1 µM), without a hit: top-dose activity change, negative = inhibition, hits mostly inhibitors; 150,000 compounds, 0.12% hits; AID 1452; further: potency means the concentration at half of the fitted maximal effect; nearly all actives have a fitted effect of over 55% in size
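Purified human 12hLO (150 nM final) was preincubated with compounds for 15 min at room temperature in 25 mM Hepes pH 7.0, 0.01% Triton X-100, then reacted with 40 uM arachidonic acid for 30 min. Hydroperoxide was detected with ferrous iron/xylenol orange.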
HPGD inh: inhibitors of human 15-hydroxyprostaglandin dehydrogenase (HPGD); purified HPGD, NADH fluorescence kinetic, PGE2 substrate; 150,000 compounds, 4.3% hits; P15428; Potency, µM, without a hit: at the highest dose activity change, negative = inhibition, usual class: inhibitors; active means well fitted inhibition curve with a large enough effect, not every such curve was filed as active; inconclusive means small, poorly fitted or top-dose-only effect, or another doubt; inactive means no such curve, though single readings can be large or run the other way; further: potency means the concentration at half of the fitted maximal effect
Target sequence (P15428 whole entry, looked up): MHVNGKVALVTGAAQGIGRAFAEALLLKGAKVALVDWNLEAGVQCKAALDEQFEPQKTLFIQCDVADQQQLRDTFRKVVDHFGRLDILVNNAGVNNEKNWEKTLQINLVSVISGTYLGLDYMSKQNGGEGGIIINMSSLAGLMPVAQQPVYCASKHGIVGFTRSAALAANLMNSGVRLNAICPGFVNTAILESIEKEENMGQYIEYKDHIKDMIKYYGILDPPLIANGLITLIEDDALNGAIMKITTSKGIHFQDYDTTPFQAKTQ
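20 nM HPGD preincubated 15 min at room temperature with compound in 50 mM Tris-HCl pH 8, 0.01% Tween 20. Started with 1 mM NAD+ and 30 uM prostaglandin E2; NADH fluorescence (360/450 nm) read 5 times over 30-s intervals, last minus first.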
IMPase Li inh: IMPase inhibition in cells with lithium potentiation | AID 1457 | CHO-M1 cells, IP1 TR-FRET (IP-One), carbachol + lithium | Potency, µM (doses to about 59.4 µM), inactives show at the top dose activity, negative = IMPase inhibition, actives largely listed as inhibitors | 210,000 compounds, 0.35% hits;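 further: IP1 builds up when IMPase is blocked and the TR-FRET signal falls; potency means the concentration at half of the fitted maximal effect; plate controls were basal vehicle for no effect and high inhibitor control for full effect; nearly all actives have a fitted effect of over 50% in size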
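Readout is a homogeneous TR-FRET IP1 immunoassay (Ex 320, Em 665 and 620), where raised cytosolic IP1 lowers signal. Cells were CHO-M1 treated 30 min at 37C with test compounds plus a little lithium; AC50 values came from Hill-equation fitting.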
ALDH1A1 block: inhibitors of human aldehyde dehydrogenase 1A1 | Purified ALDH1A1, NADH fluorescence, propionaldehyde substrate | P00352 | Potency, µM (top dose mostly 75.3 µM), without a hit: top-dose activity, negative = inhibition, most hits filed as inhibitors | 220,000 compounds, 7.3% hits; active means well fitted inhibition curve with a large enough effect, not every such curve was filed as active; inconclusive means small, poorly fitted or top-dose-only effect, or another doubt; inactive means no such curve, though single readings can be large or run the other way;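 further: potency means the concentration at half of the fitted maximal effect; plate controls were no enzyme wells and a reference inhibitor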
IMPase cell inh: IMPase inhibition in cells. inhibition (IP1 accumulation), % at 46.1 µM. AID 901. 120,000 tested, under 10 active. CHO-M1 cells, IP1 accumulation, HTRF TR-FRET ratio; active means well fitted curve in the direction sought with a large enough effect in the signal ratio, not every such curve was filed as active; inconclusive means small, poorly fitted or top-dose-only effect, or a change in a side signal; inactive means no such curve, though single readings can be large or run the other way; the % refers to the signal ratio;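 further: cells stimulated with carbachol in lithium chloride buffer; plate controls were DMSO basal wells for no effect and reference inhibitor wells for full effect; higher means more IMPase inhibition seen as more IP1 and lower FRET ratio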
Target sequence (P97697 whole entry, looked up): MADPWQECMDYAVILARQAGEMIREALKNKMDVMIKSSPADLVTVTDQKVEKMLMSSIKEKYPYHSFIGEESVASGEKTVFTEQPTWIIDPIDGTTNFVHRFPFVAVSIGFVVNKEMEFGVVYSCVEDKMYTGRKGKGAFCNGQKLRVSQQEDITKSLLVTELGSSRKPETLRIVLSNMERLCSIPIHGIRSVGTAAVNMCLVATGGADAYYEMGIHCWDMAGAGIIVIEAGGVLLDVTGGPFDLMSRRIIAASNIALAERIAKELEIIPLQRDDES
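The IP-One HTRF competitive assay in carbachol-stimulated CHO-M1 cells quantifies cellular IP1. Compounds spanned up to 46 uM final, and activity is expressed as AC50 from concentration-response fits of the ratio and donor data.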
Numbers without * were called inactive; ? = inconclusive; . = not tested or not shown; [ ] = remark or other dose. A selection: hits, their analogues and other compounds. The true share with any hit is near 11%. Unless noted, the call rests on the fitted dose curve; in most records, active means well fitted curve in the direction sought with a large enough effect; inconclusive means small, poorly fitted or top-dose-only effect, or another doubt; inactive means no such curve, though single readings can be large; an effect the other way counts as inactive or inconclusive. Unless noted, on the % scale 0 is the no-effect control and ±100 the full control effect.

SMILES | PNC assembly inh | 12-hLO inh | HPGD inh | IMPase Li inh | ALDH1A1 block | IMPase cell inh
CCN=c1scc(-c2ccc3c(c2)NC(=O)CO3)n1N=C1CCCC1 | -10 | -8% | 16µM* | 9%[38.3 µM] | ? | 7
Cn1c(=O)c(=O)n(C)c2cc(NS(=O)(=O)c3ccc(Br)cc3)c(Cl)cc21 | . | . | . | . | . | 0
CN(C)C(=O)c1ccc(-c2cc(N(C)Cc3ccco3)ncn2)cc1 | . | . | . | 0% | ? | .
O=C(Cn1cnc2c(nnn2-c2ccc(F)cc2)c1=O)N1CCCc2ccccc21 | -23 | -11% | -23% | -1%[38.3 µM] | 28µM* | -1
O=C(O)c1cncc(C(=O)O)c1 | . | -2%[11.4 µM] | -4% | -5% | 5%[13.5 µM] | .
NCCC[C@@H](CC(=O)N[C@@H]1CCNC[C@H]1C(=O)N[C@H](CC(=O)N[C@@H](CCC(=O)O)CC(=O)O)Cc1ccccc1)NC(=O)C[C@H](Cc1c[nH]c2ccccc12)NC(=O)[C@@H]1CCCC[C@H]1N | . | -1% | -6% | -4% | -2% | .
CC(=O)Nc1ccc(-c2cc(-c3ccc(NC(C)=O)cc3)nc(-c3ccccc3)n2)cc1 | 19 | 5% | ? | 32µM* | ? | 3
O=C(Nc1ccc2oc(-c3cccc(F)c3)nc2c1)c1ccc2ccccc2c1 | . | . | . | . | . | 7
CC(C)(C)c1ccc(-c2nnc3sc(-c4ccccn4)nn23)cc1 | 28 | 7% | 28µM* | 17%[38.3 µM] | ? | -1
O=C(NC(CO)c1ccccc1)c1ccco1 (centres undefined) | -29 | -5% | -9% | 17%[38.3 µM] | 21% | -13
O=C(NC(=S)NCCC1=CCCCC1)c1ccccc1Br | . | . | . | 29% | 7.1µM* | .
Cc1ccc(CN2C(=O)c3oc4ccc(C)cc4c(=O)c3C2c2ccc(O)cc2)cc1 (centres undefined) | . | . | . | . | . | 1
Cc1c(Cl)cccc1NS(=O)(=O)c1ccc(NS(=O)(=O)c2ccc3c(c2)OCCO3)cc1 | . | . | . | . | . | 1
CC(C)(CO)N=Cc1c(O)[nH]c2ccccc12 | -1 | 5% | -1% | -5%[38.3 µM] | 6% | -3
CCC1CCCCN1C(=O)CSc1nnc(CNC(=O)COc2ccc(Cl)cc2)o1 (centres undefined) | -15 | -5% | -11% | 27%[38.3 µM] | 7.1µM* | -2
C=CCOc1c(Br)cc(/C=N/n2c(CC)n[nH]c2=S)cc1Br | -24 | 2% | 3.2µM* | 19% | 8% | .
O=C(O)c1cccc2c1C(=O)c1ccccc1-2 | . | . | . | . | 22µM* | .
COC(=O)C1=C(C)NC(=S)NC1/C=C/c1ccccc1 (centres undefined) | . | . | . | 3% | 1.1µM* | .
CN(CCCNC(=O)CSc1cc(=O)n(C)c2cc(Cl)ccc12)Cc1ccccc1 | . | . | . | -6% | 8% | .
Cn1c(SCC(=O)Nc2ccc3c(c2)oc2ccccc23)nnc1-c1ccccc1 | 5 | -3% | -7% | 4%[38.3 µM] | 25µM* | -3
CC(=O)c1cccc(NS(=O)(=O)c2cccc(S(=O)(=O)c3ccc(Br)cc3)c2)c1 | . | . | . | . | . | -2
Cc1ccc(OCC(=O)NC2CCCc3ccccc32)c(C)c1 (centres undefined) | -24 | 0% | -31% | 5% | -7% | -6
CCc1ccc(-c2cc(C(=O)Nn3cnnc3)c3ccccc3n2)cc1 | -82* | 1% | -22% | -7%[38.3 µM] | ? | 15
C=CCn1cc(C(=O)OC)c(=O)c2cc(S(=O)(=O)N3CCCCCC3)ccc21 | . | . | . | 2% | 14µM* | .
COC(=O)[C@@]1(Cc2ccc(OC)cc2)[C@H]2c3cc(C(=O)N(C)C)n(CCN4CNCC4=O)c3C[C@H]2CN1C(=O)c1ccccc1 | . | -1% | -16% | -10% | -9% | .
SMILES | PNC assembly inh | 12-hLO inh | HPGD inh | IMPase Li inh | ALDH1A1 block | IMPase cell inh
CNCCCOc1ccc(C(C)(C)c2ccccc2)cc1 | ? | 6% | -10% | -4%[38.3 µM] | ? | 3
CCCn1c(N2CCN(CC(=O)c3c[nH]c4ccccc34)CC2)nc2c1c(=O)[nH]c(=O)n2C | 7 | -1% | -17% | 2%[38.3 µM] | 13µM* | 2
CC1CCCN(S(=O)(=O)c2ccc(NC(=O)c3cccc(-n4cnnn4)c3)cc2)C1 (centres undefined) | -15 | 0% | 28µM* | 39%[38.3 µM] | ? | 7
CC(C)(C)c1nc(S(=O)(=O)c2ccc(Cl)cc2)c(N2CCOCC2)o1 | 41 | -3% | -13% | 1%[38.3 µM] | 18µM* | -1
COc1ccccc1C(=O)N/C(=C/c1cccc([N+](=O)[O-])c1)C(=O)Nc1cccc(C(=O)O)c1 | . | . | . | -3% | -7% | .
Nc1ccc(C(=O)Nc2ccc3nc(-c4cccnc4)[nH]c3c2)cc1 | 18 | -2% | -2% | 4%[38.3 µM] | 4% | -4
CCCSc1nc(N2CCOCC2)c2c(c1C#N)CCCC2 | 25 | -8% | . | . | 14µM* | 15
Cc1cc(=O)oc2cc(OCC(=O)N3CCc4ccccc4C3)ccc12 | -10 | -3% | ? | 2%[38.3 µM] | ? | 4
O=C(CSCc1ccco1)c1cccs1 | 17 | -5% | 16µM* | -1%[38.3 µM] | ? | 4
O=c1c(CCc2ccccc2)nc2cnc(N3CCOCC3)nc2n1-c1ccccc1 | . | . | . | 5% | ? | .
O=[N+]([O-])c1ccccc1/C=N/n1c(C(F)(F)F)n[nH]c1=S | . | . | . | -2% | ? | .
O=C1c2ccccc2C(=O)N1CCCCN(C(=O)c1cc2ccccc2oc1=O)c1ccc(Cl)cc1 | 28 | -2% | -11% | 12% | 7.9µM* | 0
CCCCCNC(=O)c1c[nH]c2ccc(S(=O)(=O)N3CCC4(CC3)OCCO4)cc2c1=O | -113* | -1% | ? | -1% | -14% | .
CNc1ccc([N+](=O)[O-])cc1-c1nc2ccccc2[nH]c1=O | . | . | . | . | 8% | .
Cc1ccccc1NC(=O)CSCC(=O)Nc1ccccc1C | -28 | ? | 18µM* | 11%[38.3 µM] | -1% | -13
CCC(C)n1c(-c2cccc(S(=O)(=O)N(CC)CC)c2)n[nH]c1=S (centres undefined) | . | . | . | 3% | 13µM* | .
CCc1ccc(CN(C(=O)c2ccc(OC)cc2)C2CCS(=O)(=O)C2)cc1 (centres undefined) | . | . | . | . | . | 3
C=CCN1C(=O)N/C(=C/c2ccc(N3CCOCC3)o2)C1=O | 48 | -3% | -20% | 45% | ? | .
O=C(Nc1nnc(SCc2ccc(F)cc2)s1)c1ccc2c(c1)C(=O)N(c1ccccc1Cl)C2=O | . | . | . | 8% | 1.3µM* | .
Cc1cc(OI)c(C(C)C)cc1-c1cc(C(C)C)c(OI)cc1C | . | -3%[0.00818 µM] | -15% | -10% | 7% | .
NC(=O)CSc1nnc(-c2ccc([N+](=O)[O-])cc2)o1 | . | . | . | -2% | 0% | .
Cc1ccc(C(=O)O)cc1-c1ccc(/C=C2\SC(=O)N(CC(=O)Nc3ccccc3)C2=O)o1 | . | . | . | 8% | ? | .
O=C(CSc1nnnn1C1CCCCC1)Nc1nc2c(s1)CCCC2 | 24 | -10% | -7% | -11%[38.3 µM] | 7.9µM* | ?
